Experiment in all cases: growth (OD600 after 10 h); higher = more growth (less inhibition)
Assay [1] deals with E. coli TESEC Alr+ wild-type control. The note with it: compound 0.1 mM; raw OD600 reference: median of DMSO wells 0.241, cell-free background 0.041. Here is the method: (§1)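 TESEC Mtb Alr E. coli, or the Alr+ wild-type control, in 384-well plates with Prestwick library compounds at 0.1 mM and 1% DMSO, across arabinose induction levels of 1E3 to 1E7 nM. Growth is read as OD600 after 10 h at 37 °C in triplicate biological replicates.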

In assay [2] the test system is E. coli TESEC Mtb Alr. Conditions: compound 0.1 mM. On the procedure: as §1
Assay [3] concerns E. coli TESEC Mtb Asd. The note with it: compound 0.1 mM. On the procedure: (§2)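 TESEC E. coli strains in which the native enzyme is deleted and replaced by arabinose-inducible Mtb Asd, DapB, CysH or TrpD, each grown in its selective medium. Strains were screened against the Prestwick library at 0.1 mM and 1% DMSO in 384-well format at low and high arabinose induction. Growth is read as OD600 after 10 h in triplicate.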

In assay [4] the test system is E. coli TESEC Mtb DapB. The note with it: compound 0.1 mM. Here is the method: as §2
For assay [5], the system named is E. coli TESEC Mtb Alr. Conditions: compound 0.1 mM. On the procedure: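 TESEC Mtb Alr E. coli (ΔaraC ΔtolC ΔentC Δalr ΔdadX, arabinose-inducible Mtb Alr) or the Alr+ wild-type control strain, grown in defined M9-fructose medium without D-alanine in 96-well plates with Prestwick library compounds at 0.1 mM and 1% DMSO. Low Alr induction is 0.1 µM arabinose and high induction is 10 mM arabinose.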
This is another data set of the same source.

Setting [6] is: arabinose 1000 nM, raw OD600 reference: median of DMSO wells 0.294, cell-free background 0.041.
[7] abbreviates: arabinose 10000 nM, raw OD600 reference: median of DMSO wells 0.264, cell-free background 0.041.
[8] abbreviates: arabinose 100000 nM, raw OD600 reference: median of DMSO wells 0.201, cell-free background 0.041.
Setting [9] is: arabinose 1000000 nM, raw OD600 reference: median of DMSO wells 0.193, cell-free background 0.041.
[10] abbreviates: arabinose 10000000 nM, raw OD600 reference: median of DMSO wells 0.146, cell-free background 0.041.
Setting [11] is: arabinose induction (level): High, raw OD600 reference: median of DMSO wells 0.331, cell-free background 0.041.
The mark [12] stands for this setting: arabinose induction (level): Low, raw OD600 reference: median of DMSO wells 0.417, cell-free background 0.041.
The mark [13] stands for this setting: arabinose induction (level): High, raw OD600 reference: median of DMSO wells […], cell-free background 0.041.
Setting [14] is: arabinose induction (level): Low, raw OD600 reference: median of DMSO wells 0.227, cell-free background 0.041.
Where [15] appears, read: arabinose 100 nM, raw OD600 reference: median of DMSO wells 0.413, cell-free background 0.052.
Setting [16] is: arabinose 10000000 nM, raw OD600 reference: median of DMSO wells […], cell-free background 0.052.

Structures can show the parent of a compound that is named as a salt. ± gives the standard deviation of the averaged measurements.

We go through 7 compounds from the supplement of paper PMC9262897, “Low-cost anti-mycobacterial drug discovery using engineered E. coli” (Nature Communications, 2022).

As for `C1N2CN3CN1CN(C2)C3` [Methenamine], the growth in assay [1] came out at 0.245 ± 0.011; in assay [2] (setting [6]), 0.287 ± 0.0055; in assay [2] (setting [7]), 0.275 ± 0.0029; in assay [2] (setting [8]) it was 0.198 ± 0.025; in assay [2] (setting [9]), 0.226 ± 0.0064; in assay [2] (setting [10]) it was 0.14 ± 0.0044. Moreover, the growth was 0.345 ± 0.048 in assay [3] (setting [11]); 0.33 ± 0.051 in assay [3] (setting [12]); 0.204 ± 0.0098 in assay [4] (setting [13]); 0.218 ± 0.035 in assay [4] (setting [14]); 0.41 ± 0.01 in assay [5] (setting [15]); 0.376 ± 0.0071 in assay [5] (setting [16]).
On to `Nc1nc(=O)c2c([nH]1)NC[C@@H](CNc1ccc(C(=O)N[C@@H](CCC(=O)O)C(=O)O)cc1)N2C=O` [Folinic acid calcium salt], for which the growth in assay [1] was 0.255 ± 0.0064; in assay [2] (setting [6]), 0.289 ± 0.0096; in assay [2] (setting [7]), 0.274 ± 0.0059; in assay [2] (setting [8]) it was 0.204 ± 0.033; in assay [2] (setting [9]) it was 0.211 ± 0.016; in assay [2] (setting [10]) it was 0.1379 ± 0.0013. Besides, the growth in assay [3] (setting [11]) amounted to 0.307 ± 0.0086; in assay [3] (setting [12]) it was 0.391 ± 0.08; in assay [4] (setting [13]), 0.203 ± 0.012; in assay [4] (setting [14]), 0.218 ± 0.014; in assay [5] (setting [15]), 0.397 ± 0.008; in assay [5] (setting [16]) it was 0.375 ± 0.019.
Consider `CC[C@]12CCCN3CCc4c(n(c5ccccc45)[C@@](O)(C(=O)OC)C1)[C@@H]32` [Vincamine], for which the growth amounted to 0.235 ± 0.0064 in assay [1]; 0.276 ± 0.0046 in assay [2] (setting [6]); 0.258 ± 0.0043 in assay [2] (setting [7]); 0.193 ± 0.023 in assay [2] (setting [8]); 0.173 ± 0.0043 in assay [2] (setting [9]); 0.138 ± 0.0023 in assay [2] (setting [10]). In addition, the growth in assay [3] (setting [11]) came out at 0.375 ± 0.011; in assay [3] (setting [12]) it was 0.456 ± 0.006; in assay [4] (setting [13]), 0.191 ± 0.015; in assay [4] (setting [14]), 0.266 ± 0.071; in assay [5] (setting [15]), 0.422 ± 0.011; in assay [5] (setting [16]), 0.322 ± 0.011.
Turning to `NS(=O)(=O)c1cc(C(=O)O)cc(N2CCCC2)c1Oc1ccccc1` [Piretanide], the growth is 0.243 ± 0.0085 in assay [1]; 0.28 ± 0.0043 in assay [2] (setting [6]); 0.278 ± 0.0094 in assay [2] (setting [7]); 0.22 ± 0.025 in assay [2] (setting [8]); 0.202 ± 0.0072 in assay [2] (setting [9]); 0.134 ± 0.0051 in assay [2] (setting [10]). The growth in assay [3] (setting [11]) worked out at 0.405 ± 0.0083; in assay [3] (setting [12]), 0.4 ± 0.034; in assay [4] (setting [13]), 0.21 ± 0.029; in assay [4] (setting [14]) it was 0.245 ± 0.025; in assay [5] (setting [15]) it was 0.4122 ± 0.0034; in assay [5] (setting [16]), 0.341 ± 0.0064.
In the case of `Cc1cccc(Nc2ccncc2S(=O)(=O)NC(=O)NC(C)C)c1` [Torsemide], the growth in assay [1] turned out to be 0.222 ± 0.005; in assay [2] (setting [6]) it was 0.29 ± 0.012; in assay [2] (setting [7]), 0.257 ± 0.019; in assay [2] (setting [8]), 0.168 ± 0.012; in assay [2] (setting [9]), 0.17 ± 0.0046; in assay [2] (setting [10]) it was 0.16 ± 0.0021. Besides, the growth amounted to 0.228 ± 0.029 in assay [3] (setting [11]); 0.353 ± 0.095 in assay [3] (setting [12]); 0.197 ± 0.021 in assay [4] (setting [13]); 0.26 ± 0.019 in assay [4] (setting [14]); 0.403 ± 0.016 in assay [5] (setting [15]); 0.326 ± 0.025 in assay [5] (setting [16]).
As for `Cc1cccc(C)c1NC(=O)C1CCCCN1C` (centres undefined) [Mepivacaine hydrochloride], the growth in assay [1] is 0.233 ± 0.012; in assay [2] (setting [6]), 0.2802 ± 0.0024; in assay [2] (setting [7]), 0.273 ± 0.0048; in assay [2] (setting [8]) it was 0.199 ± 0.026; in assay [2] (setting [9]), 0.225 ± 0.013; in assay [2] (setting [10]), 0.136 ± 0.0053. For the same compound, the growth was 0.366 ± 0.042 in assay [3] (setting [11]); 0.367 ± 0.045 in assay [3] (setting [12]); 0.203 ± 0.013 in assay [4] (setting [13]); 0.216 ± 0.024 in assay [4] (setting [14]); 0.41 ± 0.011 in assay [5] (setting [15]); 0.365 ± 0.0059 in assay [5] (setting [16]).
Turning to `CCN(CC)CCCC(C)Nc1ccnc2cc(Cl)ccc12` (centres undefined) [Chloroquine diphosphate], the growth in assay [1] amounted to 0.236 ± 0.0047; in assay [2] (setting [6]) it was 0.338 ± 0.0096; in assay [2] (setting [7]), 0.2486 ± 0.0011; in assay [2] (setting [8]), 0.235 ± 0.025; in assay [2] (setting [9]) it was 0.176 ± 0.0044; in assay [2] (setting [10]), 0.163 ± 0.0047. In addition, the growth in assay [3] (setting [11]) came to 0.253 ± 0.047; in assay [3] (setting [12]), 0.246 ± 0.029; in assay [4] (setting [13]), 0.201 ± 0.026; in assay [4] (setting [14]), 0.226 ± 0.047; in assay [5] (setting [15]), 0.412 ± 0.014; in assay [5] (setting [16]) it was 0.328 ± 0.02.
